# According to PubChem BioAssay (Tox21):
# Inconclusive results are not listed. Calls of active or inactive are those of the source. Calls follow the shape of the dose curve; as a rule, active = well fitted cell-killing curve with a large enough effect in the repeat runs; inconclusive = weak or mixed curves; inactive = flat fitted curve, though single readings scatter.
# Assay: qHTS assay to identify small molecule antagonists of the estrogen receptor beta (ER-beta) signaling pathway - cell viability counter screen (AID 1259382); also: nearly all actives have a fitted effect of over 55% in size
# Details: ER-beta-UAS-bla HEK293T viability, CellTiter-Glo luminescence, 16 h; series mostly up to 92.4 µM; activity change, negative = cytotoxicity: at the top concentration
# Description: U.S. Tox21 Program National Center for Advancing Translational Sciences [NCATS] NIH Chemical Genomics Center [NCGC] U.S. Environmental Protection Agency [EPA] National Institutes of Environmental Health Sciences [NIEHS] National Toxicology Program [NTP] U.S. Food and Drug Administration [FDA] Tox21 Assay Overview: Estrogen receptor (ER), a nuclear hormone receptor, plays an important role in development, metabolic homeostasis and reproduction. Two subtypes of ER, ER-alpha and ER-beta, have similar expression patterns with some uniqueness in both types. Endocrine disrupting chemicals (EDCs) and their interactions with steroid hormone receptors like ER causes disruption of normal endocrine function. To identify the compounds that inhibit ER signaling, an ER-beta-UAS-bla GripTite cell line (Life Technologies, Madison, WI, USA) containing a beta-lactamase reporter gene under the control of an UAS response element was used to screen Tox21 10K compound library. The cytotoxicity of the Tox21 compound library against the ER-beta-bla cell line was tested in parallel by measuring the cell viability using CellTiter-Glo assay in the same wells.
# Tox21 Assay Protocol Summary: ER-beta-UAS-bla HEK293T cells were dispensed at 2,000 cells/4 uL of assay medium containing 2% charcoal stripped FBS per well into black wall/clear-bottom 1536-well plates using a Multidrop Combi (ThermoFisher Scientific, Waltham, MA) dispenser. After the assay plates were incubated at a 37C and 5% CO2 for 6 hr, 23 nL of compounds dissolved in DMSO, positive controls or DMSO only was transferred to the assay plate by a Pintool station (Kalypsys, San Diego, CA), followed by addition of 1 uL (1nM as final concentration) of 17-beta-estradiol (E2) in assay medium using a Flying Reagent Dispenser (FRD, Aurora Discovery, San Diego, CA). The plates were incubated at 37C and 5% CO2 for 16 hr. Then 1 uL of LiveBLAzer B/G FRET substrate was added using a Flying Reagent Dispenser, the plates were incubated at room temperature for 2 hours, and fluorescence intensity was measured by an Envision plate reader (PerkinElmer, Shelton, CT). For cell viability readout that measures cytotoxicity, 4 uL/well of CellTiter-Glo reagent was added into the assay plates using a FRD. After 30 min incubation at room temperature, the luminescence intensity in the plates was measured using a ViewLux (PerkinElmer) plate reader.
# % is scaled to controls: 0 for no effect and ±100 for the full control effect.
row,SMILES,"activity change, negative = cytotoxicity"
1,Nc1ccncc1N,6.34% [at 42.5 µM] (inactive)
2,O=C(O)c1cn(C2CC2)c2cc(N3CCNCC3)c(F)cc2c1=O,0.943% [at 42.5 µM] (inactive)
3,CCN(CC#N)c1cccc(C)c1,-0.994% (inactive)
4,C=CCCC(=O)O,1.01% (inactive)
5,Cc1c(N)c(=O)n(-c2ccccc2)n1C,5.17% [at 42.5 µM] (inactive)
6,CCC(=O)OCc1ccccc1,-3.16% (inactive)
7,C=CCCCCCCCCC(=O)OCC,-0.558% (inactive)
8,CC/C=C\CCOC(C)OCC (stereo not given),0.492% [at 42.5 µM] (inactive)
9,CC[N+](C)(CC)CCOC(=O)C1c2ccccc2Oc2ccccc21,-1.91% [at 42.5 µM] (inactive)
10,CC1(C)OC[C@@H](COC(=O)CCc2ccc(OC[C@@H](O)CNCCNC(=O)N3CCOCC3)cc2)O1,0.833% [at 42.5 µM] (inactive)
11,CN(C)[C@@H]1C(=O)C(C(=O)NCN2CCCC2)=C(O)[C@@]2(O)C(=O)C3=C(O)c4c(O)cccc4[C@@](C)(O)C3C[C@@H]12 (stereo not given in full),-1.52% [at 42.5 µM] (inactive)
12,O=C1CCCCCCCCCCCCCCO1,6.5% (inactive)
13,NC(=O)N[C@@H](CCC(=O)O)C(=O)O,1.59% [at 42.5 µM] (inactive)
14,CC1OC1C1CCC2(C)OC2C1 (stereo not given),12.4% (inactive)
15,CN1CC(=O)N/C1=N/C(=O)Nc1cccc(Cl)c1,-3.95% [at 42.5 µM] (inactive)
16,CCN1CCOCC1,0.402% (inactive)
17,CC(C)(C#N)Nc1nc(Cl)nc(NC2CC2)n1,-3.82% (inactive)
18,OCCCCCO,0.175% (inactive)
19,CCCCc1nc(Cl)c(CO)n1Cc1ccc(-c2ccccc2-c2nn[nH]n2)cc1,3.32% [at 42.5 µM] (inactive)
20,CC(C(=O)O)c1cccc(Oc2ccccc2)c1 (stereo not given),-1.78% [at 42.5 µM] (inactive)

row,SMILES,"activity change, negative = cytotoxicity"
1,CCNS(=O)(=O)c1ccc(C)cc1,-0.58% (inactive)
2,CN1[C@@H]2CC[C@H]1CC(OC(=O)C(O)c1ccccc1)C2 (stereo not given in full),1.45% [at 42.5 µM] (inactive)
3,CCCCCC(C)N (stereo not given),3.41% [at 42.5 µM] (inactive)
4,CCCCCCCCCCCCCCC(=O)O,-6.54% (inactive)
5,C=CC(=O)OCCCl,-7.1% (inactive)
6,COc1cc(C)nc(-n2nc(C)cc2OC)n1,-0.166% [at 42.5 µM] (inactive)
7,O=C(O)CC(C(=O)O)S(=O)(=O)O (stereo not given),6.18% (inactive)
8,FB(F)F,2.53% (inactive)
9,CC1=CC(=O)[C@H]2C[C@@H]1C2(C)C,0.143% (inactive)
10,CC[N+](CC)(CC)CCOc1cccc(OCC[N+](CC)(CC)CC)c1OCC[N+](CC)(CC)CC,-0.417% [at 42.5 µM] (inactive)
11,COc1cc(C(=O)NCc2ccc(OCCN(C)C)cc2)cc(OC)c1OC,-0.844% [at 42.5 µM] (inactive)
12,CC(C)C1CCC(O)CC1 (stereo not given),-1.31% (inactive)
13,CO[C@@]1(NC(=O)CSC[C@@H](N)C(=O)O)C(=O)N2C(C(=O)O)=C(CSc3nnnn3C)CS[C@@H]21,2.95% [at 42.5 µM] (inactive)
14,CCO[Si](OCC)(OCC)c1ccccc1,2.62% (inactive)
15,CCCC(=O)O[C@]1(C(=O)CC)CC[C@H]2[C@@H]3CCC4=CC(=O)CC[C@]4(C)[C@H]3[C@@H](O)C[C@@]21C,-9.29% [at 42.5 µM] (inactive)
16,[O-][n+]1cccc(CO)c1,5.87% [at 42.5 µM] (inactive)
17,N[C@H](C(=O)O)[C@@H](O)c1ccc(O)c(O)c1,16.6% [at 42.5 µM] (inactive)
18,CCCCN1C=CN(C)C1,-4.66% [at 19 µM] (inactive)
19,CC1=C(C/C=C(\C)CCC[C@H](C)CCC[C@H](C)CCCC(C)C)C(=O)c2ccccc2C1=O,-0.218% [at 42.5 µM] (inactive)
20,NS(=O)(=O)Cc1noc2ccccc12,11.3% [at 42.5 µM] (inactive)
